In the library only some 22% were active in any assay of this set; here they are far more common.
CYP2C19 activ: human CYP2C19 activators, primary screen, biochemical, luminescence; recombinant CYP2C19, luciferin-H EGE luminescence; hits give high values; 0 = fully inhibited enzyme, 1 = untreated enzyme; activation factor at 5 µM; 96,000 tested, under 10 active;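 active = activation factor of at least 2 at 5 µM in the primary screen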
Target sequence (P33261 whole entry, looked up): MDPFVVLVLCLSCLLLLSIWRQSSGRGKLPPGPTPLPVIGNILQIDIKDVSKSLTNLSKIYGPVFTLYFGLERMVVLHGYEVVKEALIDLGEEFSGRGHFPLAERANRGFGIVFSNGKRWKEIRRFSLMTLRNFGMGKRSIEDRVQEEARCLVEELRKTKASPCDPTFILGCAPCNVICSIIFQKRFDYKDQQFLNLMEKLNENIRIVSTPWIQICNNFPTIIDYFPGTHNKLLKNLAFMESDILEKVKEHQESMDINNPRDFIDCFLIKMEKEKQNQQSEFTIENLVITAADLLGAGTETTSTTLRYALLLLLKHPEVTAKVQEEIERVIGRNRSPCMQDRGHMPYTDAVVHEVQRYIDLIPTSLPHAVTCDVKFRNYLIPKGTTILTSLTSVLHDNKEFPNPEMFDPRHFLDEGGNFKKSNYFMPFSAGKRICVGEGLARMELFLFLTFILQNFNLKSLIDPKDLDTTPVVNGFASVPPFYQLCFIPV
CYP2C9 act: human CYP2C9 activators, primary screen, biochemical, luminescence | activation factor at 5 µM | recombinant CYP2C9, luciferin-H conversion; hits give high values; factor 1 = untreated enzyme, 0 = blocked | 96,000 compounds, 1.4% hits | Cytochrome P450 2C9 (Homo sapiens), P11712;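 active = activation factor of 2 or more for CYP2C9 at a 5 µM dose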
CYP2C19 inh: blockers of cytochrome P450 2C19 activity – biochemical, luminescence, ADME assay, primary screen. CYP2C19 Supersomes, luciferin-H EGE luminescence, 30 min. 96,000 compounds, 21% hits. inhibition, % at 5 µM;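 active = CYP2C19 inhibition above a set limit at 5 µM in the primary screen, cut at about 50% in these data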
Measles CPE: compounds protecting cells from measles virus cytopathic effect, primary screen, measles RdRp inhibitor project, single point, MLSMR library, absorbance; protection (pct of control), % at 4 µM; 140,000 compounds, 1.5% hits; Measles virus-infected cells, CPE protection; in the data active = protection mostly above about 24%, no sharp cut-off; inactive = mostly below about 26%
CYP2C9 inh: blockers of cytochrome P450 2C9 activity – biochemical, luminescence, ADME assay, primary screen. P11712. CYP2C9 Supersomes, luciferin-H conversion. inhibition, % at 5 µM. 96,000 compounds, 20% hits;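 active = blocking of liver enzyme CYP2C9 beyond about 50% at 5 µM, limit read from the data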
Large screens that a line does not name were inactive.

CC(=O)Nc1cc(C(F)(F)F)ccc1Oc1cccc(Br)c1	CYP2C19 inh 98, CYP2C9 inh 58
Cc1[nH]c(=O)[nH]c(=O)c1CSc1nnc([C@@H](NC(=O)OC(C)(C)C)C(C)C)o1	none
COc1ccc(C2Nc3ccc4ccccc4c3-c3c2c(=O)oc2ccccc32)cc1 (configuration not stated)	CYP2C9 inh 83.3
CC1Cc2ccccc2N1C(=O)CSc1nnc(NC(=O)Cc2cccs2)s1 (configuration not stated)	none
O=C1CN(C(=O)c2ccc(Br)o2)C(c2ccccc2)c2cc(Br)ccc2N1 (configuration not stated)	CYP2C19 inh 96, CYP2C9 inh 100
Cc1ccccc1-n1c(=O)c2ccccc2n2nnnc12	CYP2C19 inh 58
CCC(OC(=O)c1cccs1)C(=O)NC1CCCCC1 (configuration not stated)	CYP2C19 inh 75
CCOC(=O)c1cc(OC(=O)c2ccccc2)n(-c2ccccc2)n1	none
O=S(=O)(c1ccccc1)N1CCN=C1SCc1ccc(Cl)c(Cl)c1	none (no result: CYP2C19 activ, CYP2C9 act, CYP2C19 inh, CYP2C9 inh)
CCOc1ccccc1N1CCN(S(=O)(=O)c2cccc3nsnc23)CC1	CYP2C19 inh 94, CYP2C9 inh 70
COCCn1c(SCC(=O)c2ccc3c(c2)OCCO3)nnc1C(C)C	none
COc1ccc(N(CC(=O)NCc2cccs2)S(=O)(=O)c2c(C)n[nH]c2C)cc1	CYP2C19 inh 73
CCn1c(N2CCN(C(=S)NCCc3ccccc3)CC2)nc2ccccc21	CYP2C19 inh 55.7
CC1Cc2nc(SCC(=O)Nc3ccc(F)cc3)n(C)c(=O)c2S1 (configuration not stated)	CYP2C9 inh 64
Cc1ccc(S(=O)(=O)N(CC(=O)N2CCOCC2)C2CCCCC2)cc1	Measles CPE 17.4
CC(C)(C)NC(=O)COC(=O)c1cc(S(=O)(=O)N2CCCCC2)ccc1N1CCOCC1	CYP2C19 inh 66, CYP2C9 inh 82
COc1ccc(S(=O)(=O)NCCSCc2ccco2)cc1Cl	CYP2C9 act 2.1, CYP2C19 inh 94.8
CC(C)NC(=O)CN1C(=O)C(=O)c2ccccc21	none (no result: CYP2C19 activ, CYP2C9 act, CYP2C19 inh, CYP2C9 inh)
Cc1ccc(S(=O)(=O)/N=C2/C=C(C3C(=O)CC(C)(C)CC3=O)C(=O)c3ccccc32)cc1	CYP2C9 inh 62
COc1cccc(CNC(=O)c2c[nH]n3c(=O)c(Cl)c(C)nc23)c1	none (no result: CYP2C19 activ, CYP2C9 act, CYP2C19 inh, CYP2C9 inh)
COC(=O)C1=C(N)Oc2cc(C)n(C)c(=O)c2C1c1ccc(Cl)cc1 (configuration not stated)	none
COC(=O)c1c(C(=O)OC)c(C)n(Cc2ccco2)c1C	none
Cc1sc(NC(=O)c2ccco2)c(CN2CCC(C)CC2)c1C	none
O=C(NCC(=O)N(Cc1ccco1)C(C(=O)NC1CCCC1)c1cccnc1)c1ccco1 (configuration not stated)	none (no result: CYP2C19 activ, CYP2C9 act, CYP2C19 inh, CYP2C9 inh)
COC(=O)c1ccc(NS(=O)(=O)c2cc(C)ccc2OC)cc1	CYP2C9 inh 55.4
CSc1ccc(/C=N/NC(=O)c2ccc(O)cc2)cc1	none (no result: CYP2C19 activ, CYP2C9 act, CYP2C19 inh, CYP2C9 inh)
CCOc1ccc(NC(=O)Cc2ccccc2)cc1	none (no result: CYP2C19 activ, CYP2C9 act, CYP2C19 inh, CYP2C9 inh)
CC(C)C12CN3CC(C(C)C)(CN(C1)C3c1ccccc1O)C2=O (configuration not stated)	CYP2C19 inh 91, CYP2C9 inh 90
CCOc1cc(-c2cc(-c3ccc(C)cc3)nc(N)c2C#N)ccc1O	CYP2C9 inh 84
COc1ccc(-c2noc(C)c2-c2ccc3ccccc3n2)c(O)c1	CYP2C19 inh 100, CYP2C9 inh 72
c1ccc(-c2nnc(SCc3nnc(-c4cccs4)o3)o2)cc1	none
COc1ccc(O)c(-c2[nH]ncc2C(=O)c2ccccc2C)c1	CYP2C19 inh 90, CYP2C9 inh 87
O=C(NCc1ccc2c(c1)OCO2)c1ccc(CSCc2cccc(Cl)c2)o1	none (no result: CYP2C19 activ, CYP2C9 act, CYP2C19 inh, CYP2C9 inh)
Cc1sc(NC(=O)c2ccccc2F)c(CN2CCCCC2)c1C	none (no result: CYP2C19 activ, CYP2C9 act, CYP2C19 inh, CYP2C9 inh)
Cc1cc(S(=O)(=O)N2CCN(c3ccc(F)cc3)CC2)c(C)s1	none
CCn1c(SCC(=O)Nc2nc(C)c(C)s2)nnc1-c1cccnc1	none
CCCCN(C)C(=O)c1oc2ccc(S(=O)(=O)N3CCCCCC3)cc2c1C	CYP2C9 inh 56
O=C(NCC1CCCO1)c1nc2c(nnn2Cc2ccc(F)cc2)c(=O)[nH]1 (configuration not stated)	none
CCOC(=O)Cn1nc(-c2ccccc2)c2ccccc2c1=O	none
Cc1cccc(NC(=S)NNC(=O)c2ccc(Br)o2)c1	CYP2C9 inh 56
CSc1nsc(/C=C/Nc2cccc(Cl)c2)c1C#N	CYP2C9 inh 65
COc1ccc2nc(SCC(=O)Nc3ccc4c(c3)OCCO4)[nH]c2c1	CYP2C9 inh 81
CCC[N+](CC#Cc1ccccc1)(CCC)CC(=O)c1ccc(Cl)cc1	none (no result: CYP2C19 activ, CYP2C9 act, CYP2C19 inh, CYP2C9 inh)
CC1=C(C(=O)Nc2ccc(C)cc2C)C(c2ccc(C)o2)NC(=O)N1 (configuration not stated)	none
Brc1ccc(C2=CC(c3cccs3)n3ncnc3N2)cc1 (configuration not stated)	none
COc1cccc(C2CC(c3ccc(Cl)cc3)n3nc(N)nc3N2)c1 (configuration not stated)	CYP2C19 inh 78
COc1ccc(OCC(=O)Nc2ccc(N3CCOCC3)c(Cl)c2)cc1	CYP2C9 inh 65
COc1ccccc1N1CCN(CC(=O)Nc2cc(F)ccc2C)CC1	none
NC(=O)CSc1nc2ccccc2n1-c1ccccc1	none (no result: CYP2C19 activ, CYP2C9 act, CYP2C19 inh, CYP2C9 inh)
CCOC(=O)N1CCN(C(=O)c2cccc(OC)c2OC)CC1	none
CN(C)c1nc(SCc2ccccc2Cl)nc2c1CCCC2	CYP2C19 inh 80
Cc1c(C(=O)OCCOC(C)C)[nH]c2c1C(=O)CC(C)(C)C2	CYP2C19 inh 58, CYP2C9 inh 70
C=CCn1c(CSc2nc3ccccc3s2)n[nH]c1=S	CYP2C19 inh 50
COc1ccc(-c2nn(C)c(=O)c3ccccc23)cc1CNS(C)(=O)=O	none

High-throughput results from PubChem BioAssay.
